The source of these data is PubChem BioAssay AID1917 (Vanderbilt High Throughput Screening Facility, 2009).

Molecules are shown by their SMILES. The campaign covered roughly 3,000 compounds. About 1,600 (53%) were called active. Another 10% or so got no clear call; they are omitted.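 Rule for the calls: active = Flux at 10 µM at least 3 SD below or above vehicle control mean in one or both replicates; inconclusive = no clear call, values can overlap the other calls; inactive = the rest.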 The set was probably picked from earlier hits. The list is a sample of the results.

For this experiment, the target named is ATP-sensitive inward rectifier potassium channel 1 (Homo sapiens) (UniProt P48048). As to the kind of experiment: ROMK channel modulator hit retest, confirmation, cell-based, thallium flux, duplicate, resupplied hits (AID 1917). The note with it: fluorescence ratio, at 10 µM, stronger effect = lower value.
Sequence of ATP-sensitive inward rectifier potassium channel 1 (Homo sapiens) (P48048 whole entry, looked up): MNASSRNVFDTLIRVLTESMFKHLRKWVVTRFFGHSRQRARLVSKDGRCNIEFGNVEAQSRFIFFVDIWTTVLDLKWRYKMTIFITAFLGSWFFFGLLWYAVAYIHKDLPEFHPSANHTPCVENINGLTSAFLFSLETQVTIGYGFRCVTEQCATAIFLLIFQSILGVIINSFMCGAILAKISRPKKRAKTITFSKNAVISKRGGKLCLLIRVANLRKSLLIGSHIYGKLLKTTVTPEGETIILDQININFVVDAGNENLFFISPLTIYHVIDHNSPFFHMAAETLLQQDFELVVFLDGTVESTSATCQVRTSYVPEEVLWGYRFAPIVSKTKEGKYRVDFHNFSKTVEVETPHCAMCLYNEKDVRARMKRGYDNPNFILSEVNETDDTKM
Take `CCOC(=O)N/N=C1\CC(C)S(=O)(=O)c2ccc(Cl)cc21` (stereo not given): the normalized thallium flux (F/F0 slope) was 0.0738 (inactive). For `CCCOc1ccc(C(=O)C(CCC(CNCC)C(=O)c2ccc(OCCC)cc2)CNCC)cc1` (stereo not given) the value was 0.0393 (active); for `C=CCOc1cccc(CNn2cn[nH]c2=S)c1`, 0.0819 (inactive). Consider `CC(C(=O)NC1CCCC1)N(c1ccc(Oc2ccccc2)cc1)S(C)(=O)=O` (stereo not given), for which the normalized thallium flux (F/F0 slope) is 0.061 (active). Regarding `Cc1ccc(CNC(=O)CC2Sc3ccccc3NC2=O)cc1` (stereo not given), the normalized thallium flux (F/F0 slope) is 0.086 (inactive).

Regarding `Cc1cc2cc(CN(Cc3cccs3)Cc3nnnn3CC3CCCO3)c(=O)[nH]c2cc1C` (stereo not given), the normalized thallium flux (F/F0 slope) was 0.0575 (active). Consider `CN1CCN(c2ccc(S(=O)(=O)N3CCCCC3)cc2NC(=O)Cc2ccccc2F)CC1`, for which the normalized thallium flux (F/F0 slope) is 0.0614 (active). For `CNC(=O)/C(C#N)=C/c1c(F)cccc1Cl` the value was 0.0423 (active).

For the compound `CCSc1sc(CC)cc1C=O`, the normalized thallium flux (F/F0 slope) is 0.106 (active). The result for `C=CCn1cnc2scc(-c3ccccc3)c2c1=O` reads 0.049 (active); that for `Cc1nnnn1/C(=C\c1ccccc1)C(=O)OCC(=O)N1CC2(C)CC1CC(C)(C)C2` (stereo not given), 0.0442 (active); that for `CCC(C)(C)n1nnnc1C(c1cccs1)N1CCN(c2nc3ccccc3s2)CC1` (stereo not given), 0.0713 (inactive). The result for `Cc1cc(/C=C2/C(=N)N3C(=NC2=O)SN=C3S(C)(=O)=O)c(C)n1-c1ccccc1` reads 0.0746 (inactive); that for `COc1cc2c(cc1OC)C(/C=C/c1ccco1)=NCC2`, 0.0485 (active); that for `O=C(/C=C/c1ccc(Cl)c([N+](=O)[O-])c1)c1ccc(O)cc1`, 0.0498 (active). With `NC(=O)c1ccccc1N(Cc1ccccc1)S(=O)(=O)c1ccccc1`, the normalized thallium flux (F/F0 slope) was 0.0757 (inactive). For `CSc1nc2nc3c(c(=O)n2[nH]1)CCC3`, the normalized thallium flux (F/F0 slope) was 0.0761 (inactive).

For `O=C(/C=C/c1ccc(Cl)c([N+](=O)[O-])c1)c1cccnc1`, the normalized thallium flux (F/F0 slope) was 0.0474 (active).

As to `Cc1ccc(N2C(=O)C3CC3C2=O)cc1` (stereo not given), the normalized thallium flux (F/F0 slope) is 0.0794 (inactive). For `Cc1cccc2cc(CN(Cc3nnnn3Cc3ccccc3)C3CCCC3)c(=O)[nH]c12` the value was 0.055 (active); for `COc1ccc(C2=CC(c3cccc(OC)c3)n3nnnc3N2)cc1` (stereo not given), 0.0704 (inactive). Turning to `O=C(Nc1cccc(C(F)(F)F)c1)c1ccc(N2CCNCC2)c([N+](=O)[O-])c1`, the normalized thallium flux (F/F0 slope) is 0.0632 (active). The result for `COc1ccc(C(CCNCc2ccccc2F)c2ccc(F)cc2)cc1` (stereo not given) reads 0.0609 (active). For `COc1ccc2[nH]c(=O)c(CNc3ccc(C)c(C)c3)cc2c1` the value was 0.0713 (inactive); for `O=C1C(=O)N(c2ccccc2)c2ccccc21`, 0.0906 (inactive).
